According to the supplement of paper PMC6555819:

Each sequence was assayed on VDR:RXRa (NR concentration 270 nM, RXRa partner concentration 90 nM) (assay: PBM binding z-score (relative to random genomic background probes); higher = stronger binding; sequences stand for … in GC…GCGATTGACAGCGTAGAATGAAGG).
Description: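 Protein-binding microarray (Agilent 4x180K custom design, double-stranded 60-nt probes: 5' GC cap, 34-nt variable region, 24-nt constant primer region; full probe sequence given). Purified or IVT nuclear receptor:RXRα heterodimers (3:1 NR:RXRα, mostly 270:90 nM) or homodimers were incubated for 1 h in PBS with 2% milk and no ligand, then detected with Alexa488 antibodies. Fluorescence from o1-orientation probes (~5 replicates averaged) was converted to z-scores against 500 random hg19 background probes. Variable regions are seed direct-repeat (DR0–DR5) sites, all their single-nucleotide variants and half-site ablations.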
For TAGCGTAGGTCATGGGCCAGTATACCACGCGAAC, the PBM binding z-score was 2.24.
Work on GCTAGCAGGCCAGTTGGGTCACTCAATGACGGGC yielded a PBM binding z-score of -0.00125.
CGAACTAGATCATTGACAGGACAGTGAATAGTAA was tested, and the PBM binding z-score was 0.158.
ATCGAAAGGTCGAGGAGAGTATAGAGAAAGGGAA showed a PBM binding z-score of 2.64.
Sequence TCACGGAGGACACGAAGGTCAGAGCTTTCCAGAG has a PBM binding z-score of 2.33.
Sequence CGTTAAAGTTCAACTAAGGTAACGTAAAGCACGC has a PBM binding z-score of 4.58.
Sequence CCAGACAGGAGAGAAGGTAACTCAGCCTCGATTA has a PBM binding z-score of -0.312.
Work on TCTTGTAAATCAGCAGGTTAAGAAAGCTGGCCAA yielded a PBM binding z-score of 0.539.
Work on TCACCAAGGTGAAAGGTCGTTGATGCACGCCTTG yielded a PBM binding z-score of 3.17.
Sequence CAAACTAGGTCAAGGTCAAACTCGGTTTGTGCCA has a PBM binding z-score of 5.49.
With CCTTACGGGTCCAGGTTATAGCACGGGTGGTACG the PBM binding z-score was -0.152.
Sequence CGTCCAAGGTAAGCAGGTCAGTGAAAGCGACGTG has a PBM binding z-score of 0.00518.
For ACACGGAGGACAAAGGTCAGAGCTACGCCAGTGA, the PBM binding z-score was 3.46.
ACTCGGAGGACAAAGGTCTGAGCTACGCCAGTGA was tested, and the PBM binding z-score was -0.29.
CCTAGTTGGTCAGGAGGTCACACCCCGGATATGA was tested, and the PBM binding z-score was 3.82.
ATCTCTTGGTAAAAGTTCAGTGAATCCCGAGGAT gave a PBM binding z-score of 1.14.
In the case of TCGAGTAGGTTAGTCGGGGCCTTCAGCCAACATA, the PBM binding z-score is reported as -0.158.
For ATCTCTAGGTAGAGTTCAGTGAAAGATCGATAGA, the PBM binding z-score was 2.38.
For TCATATGGGTAAAAGGTGAAAGTCGGTGTGGTAA, the PBM binding z-score was 1.34.
TATACAGGGTCACAGGCCAGAGTACGAATGTCGA gave a PBM binding z-score of 4.92.
CCTACTGGGCCACGAATGGTCATTGATTCAGTGA showed a PBM binding z-score of -0.558.
Sequence AGAATGAGGTTCTTAAGATCAGGGAATTGCGGTC has a PBM binding z-score of 0.0724.
In the case of CAAACTAGCTCAAGGTCAAAGTCGGTTTGTGCCA, the PBM binding z-score is reported as 4.51.
For CCGACTGGGGCAAGGTTACCGTAACGCACAGCCA, the PBM binding z-score was -0.0549.
GCTTGTAGATCCAGGTTAAGAAAGACTAAGCTAA was tested, and the PBM binding z-score was -0.307.
AATACAGGGTTACTAGGCCAGAGTAGGTACGAAT gave a PBM binding z-score of 0.824.
GCGGCTGGGGCATCAGCAGGTTACCATAACTTAA gave a PBM binding z-score of -0.259.
For CCTAGTCGGTCAAGGTCACACACGCTATAGGTAC, the PBM binding z-score was 4.29.
TCTTGTAGATCAACAGAGGTTAAGAAAGTGCGCT gave a PBM binding z-score of 2.03.
GGTGCTAGGTCAACTGATGGTCAGCTAAAGCTCG was tested, and the PBM binding z-score was 1.89.
For ATATGTAGGTTATCGGTTCATTCAGTTTGCGCAT, the PBM binding z-score was 3.97.
In the case of TCTCGGAGGACACGAACGTCAGAGCTTTCCAGAG, the PBM binding z-score is reported as -0.0912.
With TCAGACAGTTGAAGGTAACTCAGGTACGCAGTCG the PBM binding z-score was 1.03.
Work on CATACAGGGTCAGATAGGCCAGAGTAGGGACGGC yielded a PBM binding z-score of 3.2.
With ATATGTAGGTTACGGGTCATTCAGGTTGGTTCGC the PBM binding z-score was 4.76.
With ATCGAAAGGTCGACGAGGTGCGTATACACCGTTT the PBM binding z-score was 4.18.
AGTCAAAGTTCACTAGTTAACGTAAGATTCAGCT was tested, and the PBM binding z-score was 3.88.
With GGTACGAGGGCATTCGAGTTGATAGCATGGCGAT the PBM binding z-score was 3.71.
In the case of CCAGACAGTTGAGAAGGTAACTCAGCCTCGATTA, the PBM binding z-score is reported as 0.251.
In the case of ATCTCTAGGTAAAGTTCAGTGACAGATCGATAGA, the PBM binding z-score is reported as 1.63.
